The list is not random: actives were taken first. Their share in the collection is about 2.9%.
HEK293 tox: cytotoxic in the GLP-1 receptor inverse agonist counter-screen; HEK293 cAMP-luciferase reporter cells, luminescence, 24 h; Potency, µM (series often up to 38.3 µM), most hits filed as inhibitors; actives 0.13% (n = 410,000); AID 624418;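 note: loss of luciferase light is scored as toxicity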
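MLSMR compounds, 24 hr on cells at 37 deg C/5% CO2; luminescence after luciferase reagent (12 min RT). Inhibition counted as the undesired cytotoxic outcome.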
ClpP mod: qHTS Assay for Activators of ClpP. actives 1.9% (n = 340,000). AID 651965, 2013. purified B. subtilis ClpP, FRET peptide cleavage, 20 min. ATP-dependent Clp protease proteolytic subunit (Bacillus subtilis (strain 168)), P80244. Potency, µM (highest dose often 57.5 µM); active = well fitted falling curve with a large enough effect; inconclusive = small, poorly fitted or top-dose-only effect; inactive = no such curve, though single readings can be large or run the other way; note: the source files actives as falling curves though it sought activators and does not explain the sign; nearly all actives have a fitted effect of over 65% in size
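ClpP 10 microg/mL final, pH 8 Tris/KCl buffer with BSA, glycerol, Tween-20; compound pinned in; FRET-FV substrate; RT 20 min; Ex320/Em430; ΔFRET vs ADEP 5.8 microM, DMSO, no enzyme.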
LDHA inh: blocks human lactate dehydrogenase A; P00338; purified LDHA, NADH/diaphorase-resazurin fluorescence; stronger effect = lower value; activity change, % (values are at about 110 or 230 µM); actives 0.15% (n = 480,000); AID 1347041; in the data active = activity change below about -30%; inconclusive = mostly about -25% to -30%
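Human LDH5 (2 nM) was incubated with 0.06 mM NADH and 0.2 mM pyruvate for 5 min at room temperature in Tris pH 7.4. Remaining NADH was coupled through diaphorase/resazurin, and resorufin fluorescence was read at 0 and 20 min.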
GLP-1R inv ag: inverse agonists of human GLP-1 receptor. actives 1.6% (n = 410,000). P43220. HEK293 GLP-1R CRE-luciferase, luminescence, 24 h; GLP-1R form is constitutively active. Potency, µM (top dose mostly 38.3 µM), hits mostly inhibitors; note: nearly all actives have a fitted effect of over 55% in size
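Inverse agonism was detected as reduced cAMP-driven luciferase luminescence after 24 h compound treatment. The cells were HEK293 clones expressing constitutively active human GLP-1R with the reporter. Reporter-only and GPR119 cell lines served as counterscreen controls.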
p53 reactivation: mutant p53 re-activation in reporter cells. actives 0.063% (n = 320,000). H1299 p53-A138V BP100-luciferase reporter, luminescence, 24 h. AID 504706. Potency, µM (titrated, usually from 92.2 µM), usual class: activators; note: nearly all actives have a fitted effect of over 45% in size
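H1299 (p53-null), stable ts p53-A138V + BP100-Luc; 1000 cells/well, Opti-MEM/10% FBS; cpd 4 pt, 1:5; 24 h, 37 deg C, 5% CO2; detection reagent 10 min RT; luminescence.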
GLP-1R agonist: agonists of human GLP-1 receptor; actives 0.007% (n = 380,000); HEK293 GLP-1R CRE-luciferase, luminescence, 4-6 h; cells express a hypersensitive GLP-1R form; Potency, µM (titrated, usually from 45.6 µM), hits mostly activators; P43220; AID 624172
Each line names hits and unclear results; the compound was inactive in the other large screens. Unless noted, calls come from the whole dose curve; as a rule, active = well fitted curve in the direction sought with a large enough effect; inconclusive = small, poorly fitted or top-dose-only effect, or another doubt; inactive = no such curve, though single readings can be large; an effect the other way counts as inactive or inconclusive.

COc1ccc(OC)c(/C=C/c2ccc3ccccc3n2)c1	none (no result: HEK293 tox, GLP-1R inv ag, p53 reactivation, GLP-1R agonist)
CCCC(=NCc1ccccc1)C1=C(O)C(C(=O)OC)C(C)(C)CC1=O (centres undefined)	HEK293 tox inconclusive
COc1ccc(/C=C2\SC(=Nc3ccccc3OC)NC2=O)cc1	HEK293 tox inconclusive, GLP-1R inv ag inconclusive
CN1CCC(N(C)S(=O)(=O)c2ccc(NC(=O)COc3ccc(F)cc3)cc2)CC1	GLP-1R inv ag inconclusive
CCCc1cc2c(c(NC(C)=O)n1)c(=O)oc1ccccc12	ClpP mod 32µM
Cc1ccc(-n2c(SCC(=O)N/N=C/c3c(C)nn(-c4ccccc4)c3C)nc3ccccc3c2=O)cc1	none
COc1ccccc1Nc1nc(C)cc(C)n1	ClpP mod 17.8µM
Cc1ccccc1-n1nc2c(c1NC(=O)c1ccc(S(=O)(=O)N(C)C)cc1)CSC2	none
CCNC(=O)NC(=O)C(C)OC(=O)c1cc(C)nc2ccccc12 (centres undefined)	none (no result: HEK293 tox, ClpP mod, GLP-1R inv ag, p53 reactivation, GLP-1R agonist)
Cc1ccc(C2(c3noc(CN4CCC(c5ccncc5)CC4)n3)CCCC2)cc1	GLP-1R inv ag 4µM, GLP-1R agonist inconclusive (no result: ClpP mod)
O=C(NC(=S)N1CCCCCC1)c1ccccc1Cl	HEK293 tox 5.01µM, GLP-1R inv ag inconclusive (no result: ClpP mod)
CS(=O)(=O)Nc1nc2n(n1)C(c1ccccc1)C=C(c1ccc(Br)cc1)N2 (centres undefined)	ClpP mod 8.91µM
CCN(CC)CCCn1c2c(c(SCC(=O)Nc3ccc(C)c(F)c3)nc1=O)CCC2	GLP-1R inv ag 10µM
CCn1c(-c2ccco2)nc2ccccc21	ClpP mod 31.6µM, p53 reactivation inconclusive
Cc1ccc2[nH]c(=O)c(CN(CCCN3CCOCC3)C(=O)NC3CCCCC3)cc2c1	ClpP mod inconclusive
O=C(CNc1ccc(Br)cc1)Nc1cccc(S(=O)(=O)N2CCCC2)c1	GLP-1R inv ag inconclusive
CCOc1ccc(NC(=S)Nc2ccc(OCc3ccccc3)cc2)cc1	none
CCOC(=O)C1=C(COC(=O)/C=C/c2ccc(OC)c(OC)c2)NC(=O)NC1C (centres undefined)	ClpP mod inconclusive
CCCCC[C@@H](C)N1C[C@@H](COCc2ccccc2)Oc2cc(N3CC[C@@H](O)C3)ccc2S1(=O)=O	GLP-1R inv ag 14.1µM (no result: p53 reactivation)
Cc1nc(Nc2ccc(S(=O)(=O)N3CCCCC3C)cc2)c2nnn(Cc3ccccc3)c2n1 (centres undefined)	ClpP mod 31.6µM
COc1ccccc1C(NC(=O)CC(C)C)c1c(O)ccc2ccccc12 (centres undefined)	ClpP mod 35µM, p53 reactivation inconclusive
CCOC(=O)C(C)Oc1ccc2c(CC)cc(=O)oc2c1C (centres undefined)	ClpP mod 18µM
CCN(Cc1coc(-c2cccc(F)c2)n1)C(C)COC (centres undefined)	none (no result: HEK293 tox, ClpP mod, GLP-1R inv ag, p53 reactivation, GLP-1R agonist)
c1ccc(Cn2cc(CN3CCCCO3)c(-c3ccc4c(c3)OCO4)n2)cc1	GLP-1R inv ag 11.2µM
O=C1CC(c2ccc(Cl)cc2)Oc2ccc(Cl)cc21 (centres undefined)	GLP-1R inv ag inconclusive (no result: ClpP mod, p53 reactivation)
O=C(Nc1nnc(-c2ccco2)s1)C1CC1	ClpP mod 32µM, p53 reactivation inconclusive
O=C(COc1ccc(Br)cc1CNCCc1ccccc1)NCc1ccccc1	HEK293 tox inconclusive, GLP-1R inv ag 10µM
Cc1ccc(C(=O)NC(NC(=S)Nc2ccc(S(N)(=O)=O)cc2)C(Cl)(Cl)Cl)cc1 (centres undefined)	LDHA inh -34, GLP-1R inv ag 5.6µM
Cc1onc(-c2ccccc2Cl)c1C(=O)NCc1ccco1	none
CN1CC=C2C(C#N)=C(N)C(C#N)(C#N)[C@H](c3cccs3)[C@H]2C1	GLP-1R inv ag inconclusive
CCN(Cc1ccncc1)C(=O)c1ccc(C)c(S(=O)(=O)N2CCCCC2)c1	none
CCOc1ccc(N2CC(O)Cn3c2nc2c3c(=O)n(CCCc3ccccc3)c(=O)n2C)cc1 (centres undefined)	GLP-1R inv ag 5.6µM
O=C1/C(=C\c2cccs2)N=C(c2cccs2)N1Nc1ccccc1	HEK293 tox inconclusive, GLP-1R inv ag inconclusive
O=C(NCc1ccccc1)Nc1cccn(Cc2cccc(F)c2)c1=O	HEK293 tox inconclusive, ClpP mod 35.5µM, p53 reactivation inconclusive
CCNc1nc(NC(C)(C)C)nc(SC(C(C)=O)C(C)=O)n1	GLP-1R inv ag 8.9µM
N=c1c(C(=O)NCc2ccco2)cc2c(=O)n3ccccc3nc2n1CC1CCCO1 (centres undefined)	ClpP mod 28µM (no result: p53 reactivation)
CCc1n[nH]c2c1C(=O)CC(C)(C)C2	ClpP mod 25µM
O=C(NCc1ccccc1)Nc1cccn(Cc2ccccc2)c1=O	ClpP mod 25.1µM, p53 reactivation inconclusive
CCCc1cc(C(=O)NCc2ccc(OC)cc2)no1	p53 reactivation inconclusive
Cc1nn(-c2nc3ccccc3n2Cc2ccccc2)c2c1C(=O)CC(C)(C)C2	GLP-1R inv ag 2.24µM (no result: p53 reactivation)
CN(C)CC/C=C1\c2cc(Cl)ccc2Sc2cc(F)c(F)cc21	GLP-1R inv ag inconclusive (no result: p53 reactivation)
CCc1nc2ccc(C(=O)NCCc3ccc(OC)cc3OC)cc2nc1CC	ClpP mod 32µM, GLP-1R inv ag inconclusive (no result: p53 reactivation, GLP-1R agonist)
CC(C)c1nc2oc3c(=O)[nH]cnc3c2c2c1CCC2	ClpP mod 13µM
COc1ccc(/C=C2\SC(=NCc3ccccc3)NC2=O)cc1	ClpP mod 22µM
CCCOc1ccc(CSc2nnc(CCC)n2N)cc1	none
CN(C(=O)c1ccc(NC(=O)Cc2ccc(NC(=O)C3CCCN(C(=O)CCc4ccccc4)C3)cc2)cc1)C1CC1 (centres undefined)	none
CN(c1cccc(NC(=O)CN(c2ccc(C34CC5CC(CC(C5)C3)C4)cc2)S(C)(=O)=O)c1)S(C)(=O)=O	HEK293 tox 10µM, GLP-1R inv ag 3.2µM
Cn1c(SCC(=O)N2CCN(S(=O)(=O)c3ccccc3)CC2)nc2ccccc21	none
CCOC(=O)C1CCCN(CC(O)c2ccc(F)cc2)C1 (centres undefined)	none (no result: HEK293 tox, ClpP mod, GLP-1R inv ag, p53 reactivation, GLP-1R agonist)
O=C(CC(c1ccccc1)c1ccccc1O)NCc1ccco1 (centres undefined)	GLP-1R inv ag inconclusive
COc1ccccc1C(=O)NCCSCc1ccccc1Cl	ClpP mod 7.08µM, GLP-1R inv ag inconclusive
CCCCn1c(N)c(N(CCOC)C(=O)c2cc3c(s2)CCC(C)C3)c(=O)[nH]c1=O (centres undefined)	none (no result: ClpP mod)
O=C(CC1(c2ccc(Cl)cc2)C2CC3CC(C2)CC1C3)NCCO (centres undefined)	ClpP mod 12.6µM
Cc1cc(C)c(S(C)(=O)=O)c(Oc2ccc(C(C)(C)C)cc2)n1	GLP-1R inv ag 11µM
O=C(NCCCN1CCOCC1)c1ccc2c(=O)n(CCc3ccccc3)c(=O)[nH]c2c1	ClpP mod inconclusive
CCCCCCc1ccc(N2C[C@H](CCCCC)[C@@H](CC(=O)NCc3ccc(OC)cc3)C2=O)cc1	GLP-1R inv ag inconclusive
Cc1cccc(C(=O)NC(Nc2ccccc2C)C(Cl)(Cl)Cl)c1 (centres undefined)	none (no result: HEK293 tox, ClpP mod, GLP-1R inv ag, p53 reactivation, GLP-1R agonist)
COC(=O)CCC(=O)Nc1ccc(S(=O)(=O)N2CCc3ccccc32)cc1	none

Screening data: PubChem, National Center for Advancing Translational Sciences (NCATS)
